Data published in ChEMBL document CHEMBL4513216, “Probing the Open Global Health Chemical Diversity Library for Multistage-Active Starting Points for Next-Generation Antimalarials” (ACS Infect Dis, 2020).
The campaign covered roughly 69,000 compounds. About 8,600 (12%) showed an effect of 50% or more. This excerpt belongs to a sample that is enriched for strong results.

Test system: Plasmodium berghei
Assay: Screen against P. berghei liver stage (PbLuc), transformed with Luciferase, at 10uM
Type: functional, HepG2
Details: tested at 10 uM

Structure (SMILES)	INHIBITION [%]
CCNC(=O)c1cnc(Cc2ccc(F)cc2)s1	17.4
O=C(O)CN1CCC(C(F)(F)F)CC1	2.4
CCn1ncnc1CN1CCOC(Cc2cccc3ccccc23)C1 (configuration not stated)	44.3
CN(C)Cc1nc2c(o1)CN(C(=O)c1ccncc1F)C2	24.9
Cc1cnn(C2CCCN(C(=O)CCCn3ccnc3C)C2)c1 (configuration not stated)	9.54
N[C@H]1c2ccccc2C[C@@H]1NC(=O)C1CCN(Cc2ccco2)CC1	-13.6
COCCN1CCN(C(C(=O)O)c2ccc(SC)cc2)CC1 (configuration not stated)	49.4
Cc1nc(Nc2nccs2)cc(C2CCCN2)n1 (configuration not stated)	5.05
Cn1cc(CN2CCCC3(CCCN3S(C)(=O)=O)C2)cn1 (configuration not stated)	-3.41
CC(C)(NC(=O)c1ccc(-c2ccc(F)cc2)s1)C(N)=O	4.12
CS(=O)(=O)CCC(=O)NC1(c2cccc(C(F)(F)F)c2)CCC1	65.6
Cn1ncc2c1CN(Cc1ccc(F)cc1)CC2COCC1CC1 (configuration not stated)	8.67
Cc1csc(C2NC3(CCCC3)C(=O)N2CC2CC2)n1 (configuration not stated)	43.5
Cc1nc(C2NC3(CCCC3)C(=O)N2CC2CC2)cs1 (configuration not stated)	47.7
CC(=O)N1Cc2cnc(C(C)(C)C)nc2C1	19.8
CC(C)(O)CN1CCN(C(=O)c2cccn2Cc2cccnc2)CC1	34.6
CN1CCOC(CNCCCOc2ccc(C#N)cc2)C1 (configuration not stated)	-89.9
O=C(Cn1cccn1)NCC1CCN(Cc2cc3ccccc3[nH]2)C1 (configuration not stated)	9.79
CC(Cn1cncn1)NCc1ccc2nonc2c1 (configuration not stated)	12
CCc1[nH]c2c(CNc3cnccn3)cc(F)cc2c1C	56.3
c1cnc(-c2nc(CNC3CCc4ncnn4C3)cs2)nc1 (configuration not stated)	-25.75
Cc1ncc(C(=O)NCCNc2ccncc2)s1	-21.3
Cn1ccc2c(C(=O)N3CCCC3c3noc(C4CC4)n3)cccc21 (configuration not stated)	19.2
Cn1cc(C(=O)NCc2ccc(N3CCCC3)nc2)ccc1=O	35.9
CC(C)(C)CN1CCC(c2nccnc2Nc2cnccn2)CC1	-0.232
COc1ccc(Cc2noc(C3=NN(C)C(=O)CC3)n2)cc1OC	53.8

Structure (SMILES)	INHIBITION [%]
N#Cc1ccc(NCC(=O)Nc2ccn(Cc3cccnc3)n2)cc1	41.4
CNC(=O)c1c(C)cccc1NCC(=O)Nc1cc(C)nn1C	19.1
CC1=NC2(CCN(CC(C)c3ccccc3)CC2)C(=O)N1 (configuration not stated)	14
CN(Cc1nnc(-c2ccco2)o1)C(C(N)=O)c1cccc(F)c1 (configuration not stated)	61.5
CCCS(=O)(=O)N1CCC(c2ccc(OC)cc2)CC1	67.8
CNc1cc(C)nc(C2CCN(CCO)CC2)n1	-2.09
COCCN1CC2(CCCN(c3ncc(Cl)cc3F)C2)CCC1=O (configuration not stated)	78.5
O=C1Nc2ccccc2CNC12CCN(CC1CCNC1)CC2 (configuration not stated)	29.2
c1csc(CN2CCO[C@H]3[C@H](OCCN4CCCC4)CC[C@@H]32)n1	16.8
COc1ccc(C(NC(=O)NCc2nnc3n2CCC3)C2CC2)cc1 (configuration not stated)	50.4
CCn1nc(C)c2nc(C(C)C)nc(N3CCN(C)CC3)c21	-10.1
COCc1cc(NCCc2ccc(S(N)(=O)=O)cc2)n2nccc2n1	26.6
Cc1ccc2[nH]c(C3CCN(CC(N)=O)CC3)nc2c1	-9.51
CN(Cc1nc(Cc2cccc(C(F)(F)F)c2)no1)CC1CCCCO1 (configuration not stated)	42.1
COc1cc2c(cc1OC)C(=O)C(Sc1nncn1C)C2 (configuration not stated)	6.67
CN1CCNC(Cc2ccc(-c3cccs3)cc2)C1=O (configuration not stated)	-52.6
Cc1nc(CN2CCO[C@@H]3CN(C(=O)CN(C)C)CC[C@@H]3C2)cs1	-9.18
CN(Cc1ccco1)[C@@H]1CN(C(=O)C2CCOCC2)C[C@@H]2CCCO[C@@H]21	37.1
CCc1c(C)nc2n(c1=O)CC(C(=O)Nc1sccc1C(=O)OC)CS2 (configuration not stated)	-7.25
CC(=O)N1CCN(C(=O)C2CCN(c3cccnn3)C2)CC1 (configuration not stated)	-8.12
CCN(CC)C(CNC(=O)c1cccnc1-n1cncn1)c1ccsc1 (configuration not stated)	21.1
Cn1cnc2c1CCN(c1ccnc(-c3ccccc3)n1)C2	61.2
Cc1c(Cl)cccc1NC(=O)CN(Cc1cccnc1)C(C)C	73.2
CNc1nc2c(s1)C(c1cc(Cl)ccc1F)CC(=O)N2 (configuration not stated)	35.8
OC[C@@H]1CCCN1Cc1cn(C2CCN(C3CCCC3)CC2)nn1	54.4
Cc1noc(C)c1CN1CC[C@H]2C[C@H](c3ccncn3)O[C@@H]2C1	34.6
